This is an account of results in PubChem BioAssay.

A short description of assay [1]: A549 cell viability effects, profiling panel, calcein-AM fluorescence, 48 h, basal (AID 1162). Further: test concentration not given here. The settings on record: higher = more signal.
Assay [2] is described as follows: adipocyte viability effects, profiling panel, cell-based, 3T3-L1 adipocytes, calcein-AM fluorescence, 48 h, basal (AID 1163). Further: test concentration not given here. The settings on record: 3T3-L1 adipocytes viability, higher = more signal.
Assay [3] in a line: HepG2 cell viability effects, profiling panel, calcein-AM fluorescence, 48 h, basal (AID 1164). Further: test concentration not given here. The settings on record: higher = more signal.
Assay [4] is described as follows: MM1S cell viability effects, profiling panel, calcein-AM fluorescence, 48 h, basal (AID 1165).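 Further: viability of MM1S multiple myeloma cells under basal unstimulated conditions; test concentration not given here.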 The settings on record: higher = more signal.
Assay [5] is described as follows: basal RPMI8226 viability, no added stimulus, profiling panel, cell-based, calcein-AM fluorescence, 48 h, PK04 Diversity Set (AID 1166).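 Further: cells grown under basal conditions without added stimulus; test concentration not given here.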 The following applies: RPMI8226 myeloma viability, higher = more signal.
The nature of assay [6]: basal HepG2 mitochondrial membrane potential changes, profiling panel, cell-based, JC-1 fluorescence, 24 h, 100 nL compound (AID 1167). Further: test concentration not given here. The following applies: higher = more signal.
The nature of assay [7]: basal 3T3-L1 adipocyte mitochondrial potential changes, profiling panel, cell-based, JC-1 fluorescence, 3T3-L1 adipocytes, 24 h, 100 nL compound (AID 1168). Further: test concentration not given here. The settings on record: JC-1 mitochondrial fluorescence, higher = more signal, called active from +8 up or from −8 down.
Assay [8] is described as follows: basal RPMI8226 mitochondrial membrane potential changes, profiling panel, cell-based, JC-1 fluorescence, 24 h, 100 nL compound (AID 1169). Further: test concentration not given here. The following applies: RPMI8226 myeloma, JC-1 mitochondrial potential fluorescence, higher = more signal.
The nature of assay [9]: basal MM1S mitochondrial membrane potential changes, profiling panel, cell-based, JC-1 fluorescence, 24 h, 100 nL compound (AID 1170). Further: test concentration not given here. The following applies: higher = more signal.
The nature of assay [10]: A549 lung cancer cell viability effects, profiling panel, resazurin fluorescence, 24 h, PK04 Diversity Set (AID 1171). Further: test concentration not given here. The settings on record: higher = more signal, called active from +8 up or from −8 down.
The nature of assay [11]: HepG2 liver cancer cell viability effects, profiling panel, resazurin fluorescence, 24 h, PK04 Diversity Set (AID 1172). Further: test concentration not given here. The settings on record: higher = more signal.
Assay [12] is described as follows: basal S. cerevisiae growth modulation, no modifier, primary screen, OD600, strain BY4716, 24 h, basal condition (AID 1173). The settings on record: OD600, 24 h, higher = more signal, called active from +8 up or from −8 down.
Assay [13] in a line: MM1S myeloma cell viability, profiling panel, resazurin fluorescence, basal, 24 h, PK04 Diversity Set (AID 1174). Further: test concentration not given here. The following applies: higher = more signal, called active from +8 up or from −8 down.
In assay [14] the target is Dihydroorotate dehydrogenase (quinone), mitochondrial (Plasmodium falciparum (isolate 3D7)) (UniProt Q08210). Put plainly: PfDHODH enzyme inhibitors, primary screen, biochemical, C-terminal His tag, absorbance 600 nm (AID 1175).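 Further: recombinant parasite enzyme with a five histidine tag at its C terminus; test concentration not given here.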 The settings on record: DCIP absorbance 600 nm, higher = more signal, called active from +8 up or from −8 down.
Assay [15] is described as follows: P. aeruginosa biofilm formation inhibitors, primary screen, strain PAO1, LB-PBS medium, absorbance 600 nm (AID 1176). Further: test concentration not given here. The settings on record: P. aeruginosa PAO1 growth/biofilm, A600, 12 h; higher = more signal.
Assay [16] in a line: S. cerevisiae RM11-1a growth modifiers, primary screen, strain RM11-1a, OD600, basal, 24 h (AID 1177).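 Further: cultures grown under basal conditions with no added stressor; test concentration not given here.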 The following applies: OD600, 24 h, higher = more signal, called active from +8 up or from −8 down.
Assay [17] in a line: E. coli acrAB mutant growth effects, primary screen, E. coli filamentation inducers, strain DRC39, OD650, 24 h (AID 1178).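 Further: growth measured as culture turbidity by optical density at 650 nm; test concentration not given here.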 The settings on record: higher = more signal, called active from +8 up or from −8 down.
The nature of assay [18]: E. coli acrAB mutant growth effects, primary screen, E. coli filamentation inducers, strain DRC39, OD650, 48 h (AID 1179).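 Further: screen aims at cell division blockers that make cells filament.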 The settings on record: E. coli DRC39 delta-acrAB growth, higher = more signal, called active from +8 up or from −8 down.
The nature of assay [19]: RPMI8226 myeloma cell viability, profiling panel, resazurin fluorescence, basal, 24 h, PK04 Diversity Set (AID 1180).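 Further: RPMI8826 multiple myeloma cell line at 5000 cells per well; test concentration not given here.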 The following applies: higher = more signal.
In assay [20] the target is E3 ubiquitin-protein ligase XIAP (Homo sapiens) (UniProt P98170). Put plainly: XIAP binders, primary screen, biophysical, small-molecule microarray, fluorescence 635 nm (AID 1181).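 Further: score merges 667 nm emission and signal to noise over triplicate slides.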 The following applies: small-molecule microarray binding, higher = more signal.

SMILES strings stand for the structures. Activity calls are given as the source filed them. Unless noted, how the calls were made is not given here.

Chain of Dihydroorotate dehydrogenase (quinone), mitochondrial (Plasmodium falciparum (isolate 3D7)) (Q08210 whole entry, looked up): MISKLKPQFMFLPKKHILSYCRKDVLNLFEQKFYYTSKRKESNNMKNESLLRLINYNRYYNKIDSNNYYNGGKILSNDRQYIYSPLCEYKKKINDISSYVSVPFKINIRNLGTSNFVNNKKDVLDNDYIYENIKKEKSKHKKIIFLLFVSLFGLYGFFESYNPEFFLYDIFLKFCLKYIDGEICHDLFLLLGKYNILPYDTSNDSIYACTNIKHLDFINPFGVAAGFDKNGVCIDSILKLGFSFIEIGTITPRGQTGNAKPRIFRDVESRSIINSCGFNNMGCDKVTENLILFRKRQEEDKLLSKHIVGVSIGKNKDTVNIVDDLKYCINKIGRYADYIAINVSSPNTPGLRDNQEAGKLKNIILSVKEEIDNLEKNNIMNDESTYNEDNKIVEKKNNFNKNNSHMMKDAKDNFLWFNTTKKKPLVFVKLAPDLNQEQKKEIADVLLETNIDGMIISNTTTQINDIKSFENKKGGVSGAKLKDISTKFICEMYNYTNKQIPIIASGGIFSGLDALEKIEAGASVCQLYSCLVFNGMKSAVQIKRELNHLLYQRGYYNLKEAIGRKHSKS
Chain of E3 ubiquitin-protein ligase XIAP (Homo sapiens) (P98170 whole entry, looked up): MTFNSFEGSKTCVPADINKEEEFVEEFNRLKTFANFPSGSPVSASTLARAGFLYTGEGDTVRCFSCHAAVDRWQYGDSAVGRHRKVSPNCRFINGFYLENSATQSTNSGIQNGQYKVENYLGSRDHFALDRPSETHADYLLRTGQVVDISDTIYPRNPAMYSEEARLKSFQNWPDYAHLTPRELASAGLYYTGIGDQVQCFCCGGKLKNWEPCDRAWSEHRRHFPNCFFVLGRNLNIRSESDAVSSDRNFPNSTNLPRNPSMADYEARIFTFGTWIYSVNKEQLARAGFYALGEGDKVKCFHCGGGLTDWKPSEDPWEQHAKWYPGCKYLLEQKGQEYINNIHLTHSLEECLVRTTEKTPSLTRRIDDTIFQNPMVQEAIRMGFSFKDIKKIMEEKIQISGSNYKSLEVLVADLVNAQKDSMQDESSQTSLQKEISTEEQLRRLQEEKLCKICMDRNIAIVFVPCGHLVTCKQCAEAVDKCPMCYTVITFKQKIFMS

Regarding `COC(=O)[C@@]1(Cc2ccc(OC)cc2)[C@H]2c3cc(C(=O)N(C)C)n(Cc4ccc(C)o4)c3C[C@H]2CN1C(=O)c1ccccc1`, the z-score was 0.774 in assay [1]; -0.0339 in assay [2]; 0.81 in [3]; -1.92 in [4]; -0.744 in [5]; 4.47 in [6]. Also, the z-score in assay [7] was -0.263 (inactive); in [8] it was -0.939; in assay [9] it was -3.01; in assay [10], -0.21 (inactive); in assay [11], -0.239; in assay [12], 0.256 (inactive). Also, the z-score in [13] was -3.45 (inactive); in [15], -0.719 (inactive); in assay [16], 1.54 (inactive); in assay [17] it was 0.502 (inactive); in assay [18] it was -0.0131 (inactive); in assay [19] it was -4.83. The composite z-score in assay [14] was 0.376 (inactive); in [20], 0.072.

For the compound `COc1cc(NN2C(C(O)c3cc(OC)c(OC)c(OC)c3)C=CC3C(=O)N(C)C(=O)C32)cc(OC)c1OC` (stereo not given), the z-score is -0.991 in assay [1]; -0.919 in [2]; -0.122 in assay [3]; -0.147 in [4]; -0.176 in assay [5]; -1.09 in assay [6]. The z-score in assay [7] is -1.04 (inactive); in [8], 0.729; in assay [9], -0.417; in assay [10], -0.4 (inactive); in assay [11], -0.177; in assay [12], 0.712 (inactive). The z-score in assay [13] is -0.464 (inactive); in assay [15] it was 0.366 (inactive); in assay [16], 0.276 (inactive); in [17] it was -0.0468 (inactive); in assay [18], 0.179 (inactive); in [19] it was -0.97. Further, the figures for the composite z-score in [14] and in assay [20] were -1.27 (inactive) and -0.144, respectively.

With `CC[C@@H]1C=C(C(=O)O)[C@H](c2ccccc2)N1S(=O)(=O)c1ccc(C)cc1`, the z-score in assay [1] is -0.71; in assay [2], -1.48; in assay [3] it was -1.22; in assay [4], -0.0502; in [5] it was -0.674; in assay [6], -0.93. For the same compound, the z-score in assay [7] is -0.703 (inactive); in [8] it was 0.77; in assay [9] it was -0.76; in [10], -0.687 (inactive); in assay [11], -0.791; in [12], 0.34 (inactive). Moreover, the z-score in assay [13] is -1.17 (inactive); in assay [15] it was 0.16 (inactive); in [16] it was -1.02 (inactive); in assay [17] it was -0.666 (inactive); in [18], -0.135 (inactive); in [19] it was -1.54. In addition, the results for the composite z-score in assay [14] and in assay [20] were -0.95 (inactive) and -0.0663, respectively.

Turning to `CCCNC(=O)[C@@]1(Sc2ccc(C)cc2)CC(=O)N(C2Cc3ccccc3C2)[C@@H]1c1ccc(CO)cc1I`, the z-score in assay [1] was 0.877; in assay [2], 0.331; in assay [3] it was 0.544; in assay [4] it was -1.54; in assay [5], -1.85; in assay [6], -0.574. For the same compound, the z-score was -0.0979 (inactive) in [7]; -0.778 in assay [8]; -0.987 in [9]; 0.309 (inactive) in assay [10]; -0.463 in [11]; -2.31 (inactive) in assay [12]. Also, the z-score was -1.67 (inactive) in assay [13]; 0.518 (inactive) in assay [15]; -0.564 (inactive) in assay [16]; 0.599 (inactive) in assay [17]; -0.0019 (inactive) in [18]; -1.55 in assay [19]. The composite z-score in assay [14] is -0.141 (inactive); in assay [20], -0.0286.

Take `C=CCN1C(=O)[C@]2(CCC(=O)OC(C)(C)C)N=C(c3ccc(OCCCO)cc3)O[C@@H]2c2ccccc21`: the z-score in [1] is -0.656; in assay [2], 1.79; in assay [3] it was -1.74; in [4] it was -3.56; in assay [5], -4.05; in [6], -1.45. The z-score in assay [7] was 4.11 (inactive); in assay [8] it was -1.05; in [9], -2.81; in assay [10], -2.21 (inactive); in [11] it was -1.11; in assay [12], -1.32 (inactive). In addition, the z-score was -3.44 (inactive) in [13]; 0.314 (inactive) in assay [15]; 0.853 (inactive) in [16]; 0.93 (inactive) in assay [17]; 0.685 (inactive) in assay [18]; -6.48 in [19]. Moreover, the composite z-score in assay [14] was -0.292 (inactive); in assay [20], -0.0387.

As to `[N-]=[N+]=Nc1ccccc1C[C@@]1(C(N)=O)N=C(c2ccc(OCCCO)cc2)O[C@@H]1c1ccccc1N=[N+]=[N-]`, the z-score is -1.53 in assay [1]; 1.08 in assay [2]; -0.727 in assay [3]; -1.68 in assay [4]; -4.08 in assay [5]; -1.11 in assay [6]. Moreover, the z-score was -1.35 (inactive) in assay [7]; -1.23 in assay [8]; -0.169 in assay [9]; -0.385 (inactive) in [10]; 0.212 in assay [11]; -3.3 (inactive) in assay [12]. Also, the z-score in assay [13] was -0.902 (inactive); in [15], 0.0405 (inactive); in assay [16], -0.739 (inactive); in assay [17] it was 0.891 (inactive); in [18], -0.174 (inactive); in [19], -0.76. Besides, the results for the composite z-score in [14] and in assay [20] were -0.652 (inactive) and -0.112, respectively.

Take `CCOC(=O)C[C@H]1[C@H](OC(=O)c2ccc(-c3ccccc3)cc2)[C@@H](NC(=O)CC(C)C)c2cc(OCCCO)ccc2N1C(=O)c1ccc2ccccc2n1`: the z-score in [1] is 1.37; in assay [2] it was 0.556; in [3] it was 0.627; in assay [4], 0.139; in assay [5], 0.0627; in assay [6], 1.66. In addition, the z-score in [7] is 1.47 (inactive); in assay [8], -0.233; in assay [9] it was -0.411; in assay [10] it was 0.713 (inactive); in [11], 1; in assay [12] it was -0.677 (inactive). For the same compound, the z-score in assay [13] was 0.722 (inactive); in assay [15], -0.382 (inactive); in [16] it was -0.248 (inactive); in assay [17] it was 0.102 (inactive); in assay [18] it was 0.327 (inactive); in [19] it was 0.517. The composite z-score in assay [14] is -1.31 (inactive); in [20], -0.134.

On to `Cc1ccc(NN2C(C(O)c3c(F)cccc3Cl)C=CC3C(=O)N(C4CCCCC4)C(=O)C32)cc1` (stereo not given), for which the z-score is 0.57 in assay [1]; -0.617 in assay [2]; 0.934 in [3]; 0.949 in [4]; 0.451 in assay [5]; -0.511 in assay [6]. Also, the z-score was 0.165 (inactive) in assay [7]; 0.0377 in [8]; -1.04 in assay [9]; 0.693 (inactive) in assay [10]; 0.703 in assay [11]; -0.074 (inactive) in assay [12]. Besides, the z-score was 0.0812 (inactive) in assay [13]; 1.47 (inactive) in assay [15]; -0.717 (inactive) in assay [16]; -0.452 (inactive) in assay [17]; 0.432 (inactive) in assay [18]; 0.262 in [19]. For the same compound, the composite z-score in assay [14] is -1.12 (inactive); in assay [20], 0.122.

On to `C=C[C@@H](OC)[C@H](OC(=O)Nc1ccc(OC)cc1)c1ccc(O)c(F)c1`, for which the z-score in [1] was -0.705; in assay [2], 0.792; in assay [3], -0.723; in assay [4] it was -2.17; in [5], -2.47; in assay [6] it was -2.82. Moreover, the z-score in assay [7] was -1.1 (inactive); in [8] it was -0.276; in [9], -0.0233; in assay [10] it was -0.0973 (inactive); in assay [11], -0.902; in assay [12], -6.91 (inactive). Moreover, the z-score is -0.967 (inactive) in [13]; 0.741 (inactive) in [15]; -0.175 (inactive) in [16]; 0.146 (inactive) in assay [17]; -0.355 (inactive) in [18]; -0.877 in assay [19]. Moreover, the composite z-score in assay [14] is -1.1 (inactive); in assay [20], 0.252.
